# A selection: hits, their analogues and other compounds. The true share with any hit is near 7.4%.
# SMN2 splice up: enhancers of SMN2 splice variant expression; 210,000 compounds, 2.8% hits; Potency, µM (highest dose often 46.1 µM), for the others: top-dose activity change, positive = activation, most hits filed as activators; AID 1458; HEK293 SMN2-luciferase splicing reporter, luminescence, 30-36 h; further: % of control where 0% means no effect; nearly all actives have a fitted effect of over 55% in size
#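 HEK293 cells carry an SMN2 minigene-luciferase reporter in which exon 7 inclusion puts luciferase in frame. Cells were seeded at 2000 cells/well, attached for 10-12 hours, then exposed to compounds for 30-36 hours at 37C before ONE-Glo luminescence.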
# FLuc modulator: inhibits or activates purified firefly luciferase, miR-21 counter-screen | purified FLuc, Km substrates, luminescence inhibition | P08659 | Potency, µM (titrated, usually from 57.5 µM), for inactives: top-dose activity change, negative = inhibition, usual class: inhibitors | 360,000 compounds, 6.9% hits;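 further: plate controls were vehicle for no effect and reference inhibitor for full effect; nearly all actives have a fitted effect of over 55% in size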
# Target sequence (P08659 whole entry, looked up): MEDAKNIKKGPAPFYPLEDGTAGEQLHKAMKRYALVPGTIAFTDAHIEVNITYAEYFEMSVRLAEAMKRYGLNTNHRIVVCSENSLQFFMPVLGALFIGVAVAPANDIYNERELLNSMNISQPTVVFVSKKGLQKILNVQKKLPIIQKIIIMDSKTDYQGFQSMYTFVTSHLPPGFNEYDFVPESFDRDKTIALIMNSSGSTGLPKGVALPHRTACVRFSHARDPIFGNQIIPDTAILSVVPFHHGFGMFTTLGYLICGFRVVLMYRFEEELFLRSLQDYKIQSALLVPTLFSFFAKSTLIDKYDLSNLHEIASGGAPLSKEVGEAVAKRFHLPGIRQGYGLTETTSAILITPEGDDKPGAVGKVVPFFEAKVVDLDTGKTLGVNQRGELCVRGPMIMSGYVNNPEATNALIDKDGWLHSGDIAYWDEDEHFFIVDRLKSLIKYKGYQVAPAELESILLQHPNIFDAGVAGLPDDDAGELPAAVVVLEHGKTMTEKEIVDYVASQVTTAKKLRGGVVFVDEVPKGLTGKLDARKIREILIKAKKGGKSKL
#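 Purified P. pyralis luciferase (10nM final) with 10uM D-luciferin and 10uM ATP (Km levels) in 50mM Tris acetate pH 7.5, 10mM Mg acetate, 0.01% Tween-20, 0.05% BSA; qHTS 6-point titration, ~60 µM downward; luminescence read.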
# NPC1 prom act: NPC1 promoter activation. Huh7 NPC1 promoter luciferase reporter, 24 h. AID 485313. 320,000 compounds, 2.4% hits. Potency, µM (doses to about 9.22 µM), for the others: top-dose activation, most hits filed as activators; further: % of control where 0% means no effect; nearly all actives have a fitted effect of over 60% in size
#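 Compounds in DMSO were transferred onto Huh7 NPC1-luciferase reporter cells pre-incubated 2 h; after 24 h at 37 °C, Amplite reagent was dispensed and luminescence recorded 10 min later.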
# ELG1 genotoxic: inducers of genotoxicity in HEK293T ELG1-luciferase cells | HEK293T ELG1-luciferase reporter, luminescence, 16 h | Potency, µM (doses to about 46 µM), without a hit: top-dose activity change, positive = activation, hits mostly activators | 330,000 compounds, 1.3% hits | AID 504466; further: % of control where 0% means no effect; nearly all actives have a fitted effect of over 60% in size
#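 Luminescence read-out: rising ELG1-luciferase signal, reflecting elevated ELG1 protein under genetic stress, flags genotoxic compounds. Cells were treated for 16 hr at 37 °C before ONE-Glo detection.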
# Rab9 promoter act: Rab9 promoter activation; Potency, µM (titrated, usually from 9.22 µM), for inactives: top-dose activation, negative = inhibition, most hits filed as activators; AID 485297; Huh7 Rab9 promoter-luciferase reporter, luminescence, 24 h; 320,000 compounds, 2.8% hits; further: % of control where 0% means no effect; nearly all actives have a fitted effect of over 60% in size
#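 Quantitative HTS format; Huh7 Rab9-luciferase reporter cells (1500/well) receive compound 2 h post-plating, incubate 24 h at 37 °C, then get luciferase reagent for 10 min before luminescence reading.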
# * = called active by the depositor; ? = inconclusive; nt = no result shown; [ ] = another dose, or the depositor's remark. The call rests on the fitted dose curve; in most records, active means well fitted curve in the direction sought with a large enough effect; inconclusive means small, poorly fitted or top-dose-only effect, or another doubt; inactive means no such curve, though single readings can be large; an effect the other way counts as inactive or inconclusive. Potency means the concentration at half of the fitted maximal effect.
SMILES,SMN2 splice up,FLuc modulator,NPC1 prom act,ELG1 genotoxic,Rab9 promoter act
O=C(Nc1nc(-c2ccccc2)cs1)NC1CCCCC1,-28%,?,17%,23µM*,20%
CCOC(=O)c1nn(-c2ccc(F)cc2)cc1O,-17%,?,?,?,?
CN(CC(=O)Nc1ccc(F)c(F)c1F)C(=O)C1CCN(C(=O)Nc2ccccc2)CC1,nt,5%,-1%,-2%,3%
CCCCc1ccc(NC(=S)Nc2cccnc2)cc1,-15%,1%,0%,0%,0%
Cc1ccc(S(=O)(=O)c2nc(S(=O)(=O)c3ccccc3)sc2N2CCN(C)CC2)cc1,nt,3%,-6%,-8%,-5%
O=C(NCc1cccs1)c1cc(-c2ccccc2)on1,25µM*,?,2.5µM*,7.3µM*,2.5µM*
Cc1ccc(N2C(=O)c3n[nH]c(C)c3C2c2ccco2)cc1 (stereo unspecified),?,8.5µM*,?,?,23%
Cc1nn(C(C)C(=O)NCc2cccc(F)c2)c(=O)c2c1sc1ccccc12 (stereo unspecified),nt,11µM*,nt,nt,nt
COC(=O)Nc1nnc(/C=C/c2ccc(OC)cc2)s1,8.9µM*,6µM*,?,?,3.5µM*
COc1ccc(Br)cc1CNC(=O)CN1C(=O)CSc2ccc(S(=O)(=O)N3CCOCC3)cc21,nt,-3%,nt,nt,nt
COc1ccc(NC(=O)COC(=O)Cn2nnc3ccccc32)cc1,-2%,-10%,-3%,0%,0%
CC(C)(C)CC(=O)Nc1nnc(-c2cccs2)s1,13µM*,-18%,3.2µM*,12%,3.2µM*
C=CCn1c2ccccc2c(=O)c2cc(C#CC3(O)CCCCC3)ccc21,nt,0.76µM*,1.3µM*,?,0.71µM*
Cc1ccc(C(=O)NCC(=O)N/N=C/c2cccs2)cc1C,6%,-7%,0%,1%,1%
C=CCn1c(C)cc(C(=O)COc2ncnc3sccc23)c1C,5.6µM*,2.4µM*,0.89µM*,2.6µM*,0.79µM*
Cc1cc(C(=O)CSc2nnnn2C)c(C)n1Cc1ccco1,nt,13µM*,2.8µM*,?,2.8µM*
C/C(=N\O)c1ccc2c3ccccc3n(C)c2c1,40%,19µM*,?,?,?
COC(=O)c1cc(N=Nc2c(C)[nH]c3ccccc23)cc(C(=O)OC)c1,nt,-1%,0%,2%,-9%
CCn1ncc(Br)c1C(=O)Nc1c(C)nn(Cc2c(F)c(F)c(F)c(F)c2F)c1C,nt,1%,-4%,-12%,-10%
O=C1NC(c2cccc(Br)c2)=N/C1=C\c1ccco1,-13%,11µM*,?,16%,?
CCCOC1CCCN(C(=O)CCc2nnc(-c3ccc4c(c3)OCO4)o2)C1 (stereo unspecified),nt,?,?,?,3.2µM*
CC(=O)Oc1ccc2nc(/C=C/c3ccc(C=O)cc3)oc(=O)c2c1,nt,?,-4%,3%,-2%
COc1ccc(Nc2ncnc3c2cnn3C)c(OC)c1,nt,-2%,nt,nt,nt
COc1ccc(OC)c(/C=N/Nc2nncn2/N=C/c2cc(OC)ccc2OC)c1,5%,15µM*,-9%,-2%,-2%
O=C(/C=C\NCC(=O)c1ccccc1)c1ccc2ccccc2c1,nt,27µM*,17%,10%,16%
SMILES,SMN2 splice up,FLuc modulator,NPC1 prom act,ELG1 genotoxic,Rab9 promoter act
CC1NC(C(=O)O)Cc2c1[nH]c1ccccc21 (stereo unspecified),0%,nt,nt,nt,nt
Cc1ccnc(NC(=O)COc2ccc3c(c2)CCC3)c1,nt,0.21µM*,3.2µM*,2.1µM*,2.5µM*
Cn1c(N)c(C(=O)COC(=O)COc2ccc(Cl)cc2Cl)c(=O)n(C)c1=O,nt,nt,nt,2%,nt
CCOc1ccc(-c2nnc(SCc3nnc(-c4ccccc4)o3)n2-c2ccccc2F)cc1,-20%,27µM*,11%,3%,12%
N/C(=N\OC(=O)c1ccc2c(c1)OCO2)c1cccnc1,nt,1.2µM*,?,?,?
Cc1cccc(N(C)C(=O)Cn2cnc3nc4c(cc3c2=O)CCCC4)c1,nt,-4%,nt,nt,nt
CS(=O)(=O)N1CCN(c2nc(-c3ccc(F)cc3)cs2)CC1,-25%,11µM*,11%,-1%,14%
O=C(COC(=O)c1c(F)cccc1Cl)NC1CCCCC1,nt,15µM*,?,?,?
CCC1(C)CC(=O)c2c(ccc3oc(C(=O)NCc4ccccc4)c(C)c23)O1 (stereo unspecified),22µM*,9.5µM*,nt,nt,nt
CCCCS(=O)(=O)N1C2=NC(C(=O)OC)=C(C(=O)OC)[C@@H]3Nc4ccccc4[C@]23C[C@H]1C(=O)OC,0%[9.22 µM],nt,nt,nt,nt
O=C(c1ccco1)N1N=C(c2cccs2)CC1c1ccc(F)cc1 (stereo unspecified),-9%,-3%,7%,-1%,-3%
CNC(=S)NNC(=O)c1sc(-c2cc(C)on2)nc1C,nt,17µM*,-4%,1%,-1%
CC(=O)N1CCCN(C(=O)c2cc(COc3c(F)cccc3F)on2)CC1,nt,3%,0%,-2%,13%
COc1cc(CNc2ccc3c(c2)ncn3C(C)C)cc(OC)c1OC,-10%,3%,nt,nt,nt
Oc1ccc2ccccc2c1CN(Cc1c(O)ccc2ccccc12)C1CCCCC1,-11%[9.22 µM],nt,nt,nt,nt
Cc1ccc(C(=O)/C=C/c2ccc3c(c2)OCCO3)c(O)c1,nt,1.1µM*,?,?,3.5µM*
COc1ccc(Cl)cc1NC(=O)CN(C)C(=O)c1ccc2c(c1)OCCO2,nt,-3%,0%,-2%,-1%
S=c1[nH]nc(-c2cc(-c3ccccc3)n[nH]2)n1/N=C/C(Br)=C/c1ccccc1,nt,-9%,-13%,-14%,-4%
CC(=O)NN1C(=O)/C(=C\c2ccc(O)cc2)SC1=S,nt,17µM*,5%,4%,-11%
Cc1cccc(C)c1Nc1c(-c2ccc(N3CCOCC3)cc2)nc2cnccn12,nt,?,-2%,5%,-2%
COC(=O)c1ccccc1C[C@]1(C(=O)OC)C=C[C@H](C)[C@@H](c2ccccc2)N1C(=O)C(F)(F)F,-6%,nt,nt,nt,nt
Cc1cccc(NC(=O)CSc2nc3ccccc3nc2N2CCOCC2)c1C,4%,1%,nt,nt,nt
CCC(=O)Nc1c(C(=O)Nc2cccc(OC)c2)oc2ccccc12,14%,-17%,27%,3%,?
NS(=O)(=O)c1cc(C(=O)NNC(=O)c2ccc3c(c2)OCO3)ccc1Cl,nt,nt,nt,11%,nt
c1csc(CSc2nnc3sc4ccccc4n23)c1,14µM*,17µM*,?,?,3.2µM*
O=C(N/N=C/c1ccccn1)c1ccc(NC(=O)c2cccc([N+](=O)[O-])c2)cc1,1%,?,6%,-4%,9%
